From PubChem BioAssay (NCI) come the findings set out here.

Compounds without any hit were thinned out: in the full panel of roughly 83,000, 20% have a hit.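 Testing used 96-well plates and a 48-hour single-concentration exposure. Example: -40 means 40% of the starting cells died.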 Unmarked numbers belong to inactive results. The source made the active and inactive calls. The calls were made as follows: active = growth percent below 10; inactive = the rest.

The first assay deals with U251 CNS. The assay can be described thus: NCI-60 one-dose screen, 48 h (100 = growth as untreated, 0 = no growth, -100 = all killed). To be noted: 10 µM unless noted.
For `C[n+]1c(/C=C/c2c(O)ccc3ccccc23)ccc2ccccc21`, the growth is 17.3%.
Same read-out and setting: the same measure for `Cc1ccc(S(=O)(=O)n2cc(C(=O)C(=O)N3CCOCC3)c3ccccc32)cc1`: 93.8%.
Still for that read-out and setting: for `COc1ccc2c(c1)[nH]c(=O)c1c3cc(OC)ccc3cn21` the value was -47.6% (active); for `C=C[C@@H]1C[C@@H]2Cc3c(C)cc(C)cc3N1O2`, 90.2%; for `C=C[C@@H]1C[C@H](O)Cc2cc(F)ccc2N1`, 93.3%.

A further assay relates to PC-3 prostate. Described as above. To be noted: 10 µM unless noted.
Regarding `COc1ccc(C2=CC(c3cc(OC)c(OC)c(OC)c3)NC(=O)N2)cc1OC` (stereo not drawn), the growth is 51%.
`O=C(CCl)N(C1CCCCC1)C1CCCCC1`: the growth was 93.7%.
Same read-out and setting: the same measure for `CNC(=S)NNC(=O)C1CC1`: 102%; for `COc1ccc(/C=C(\C#N)c2cc(OC)c3c(c2)OCO3)cc1`: 23%; for `Cc1ccc2nc(Cl)cc(=O)n2c1`: 96.9%.
The same measure, in the same setting: the same measure for `O=c1cc(Cc2ccc([N+](=O)[O-])cc2)[nH]c(=O)[nH]1`: 92.6%; for `CC1=C(C#N)C(=O)NC(C)C1` (stereo not drawn): 94.9%; for `CNc1ccc(Br)c2c1C(=O)c1ccccc1C2=O`: 94.5%.
Same read-out and setting: for `Cc1ccc(S(=O)(=O)C2=C3C(=C(c4ccccc4)c4ccccc43)CN(S(=O)(=O)c3ccc(C)cc3)C2)cc1` the value was 30.1%; for `C=C(C)[C@@H]1C[C@@H]2Cc3cc(F)ccc3N1O2`, 95%.
`NC(N)=Nc1nc2ccccc2o1`: the growth is 57.6%.
Still for that read-out and setting: for `CC(C)(C)OC(=O)NC(CSCc1ccccc1)C(=O)ON1C(=O)CCC1=O` (stereo not drawn) the value was 91.3%; for `COc1ccc(CN2CCc3c(Sc4ccccc4)nc(N)nc3C2=O)c(OC)c1`, 52.1%; for `COc1cc(/C=C/C(=O)c2ccc(Nc3ncnc4cc(OC)c(OC)cc34)cc2)cc(OC)c1`, 78%.
Same read-out and setting: the same measure for `S=C1CC(=S)NC(=S)N1`: 107%.
The same measure, in the same setting: the same measure for `COc1ccc2c(c1)[nH]c(=O)c1c3cccc(F)c3cn21`: 2.38% (active); for `NC1=NN(O)C2=CC([N+](=O)[O-])C=CC2=N1` (stereo not drawn): 86.5%.
Take `C=C[C@@H]1C[C@@H]2Cc3cc(Cl)ccc3N1O2`: the growth was 94.9%.
On the same count and under the same terms, the same measure for `CN(C)CCCC(C#N)c1ccccc1` (stereo not drawn): 99.1%; for `C=C1CCC2C3(C)COC(c4ccc(N(C)C)cc4)OC3CCC2(C)C1C/C=C1/C(=O)OCC1O` (stereo not drawn): 9.17% (active).
Turning to `COc1ccc(-c2cn(-c3cccc(C(=O)/C=C/c4cc(OC)c(OC)c(OC)c4)c3)c(=O)[nH]2)cc1OC`, the growth is 81.5%.
Same read-out and setting: for `C=C[C@@H]1C[C@@H]2Cc3cc(F)ccc3N1O2` the value was 102%.
On the same count and under the same terms, for `COc1ccc2c(c1)cn1c3ccc(OC)cc3[nH]c(=O)c21` the value was -72.7% (active).
`C=C[C@@H]1C[C@H](O)Cc2ccccc2N1`: the growth is 106%.
Still for that read-out and setting: the same measure for `NC(=S)N/N=C1\CCCC(C(F)(F)F)C1` (stereo not drawn): 69.6%; for `Cn1c(=O)c2[nH]c(C3CC=CCC3)nc2n(C)c1=O` (stereo not drawn): 87.6%.
Same read-out and setting: for `N#C/C(=C1C=C/C(=N/O)C(Cl)=C/1)c1ccc(Cl)cc1` the value was 22.2%; for `COc1ccc(C(=O)n2nc(/C=C/c3ccc(O)c(OC)c3)cc2/C=C/c2ccc(O)c(OC)c2)cc1`, -9.28% (active).
Same read-out and setting: for `C=C[C@@H]1C[C@H](O)Cc2c(C)cc(C)cc2N1` the value was 88.6%; for `Cn1ncc2c(Sc3ccc(Cl)cc3)ncnc21`, 78.1%.
`COc1cc(/C=C/c2cc(/C=C/c3ccc(O)c(OC)c3)n(C(N)=O)n2)ccc1O`: the growth is -23.5% (active).
On the same count and under the same terms, for `CO[C@H]1NC(=O)N(S(=O)(=O)c2ccc(Cl)cc2)[C@@H]1OC` the value was 97.3%.
As for `COc1ccc2[nH]c(=O)c3c4ccccc4cn3c2c1`, the growth is 7.65% (active).
`Nc1ncnc2c1c(-c1ccc(Oc3ccccc3)cc1)nn2C[C@@H]1SSC[C@@H]1O`: the growth was 55.4%.
`C[n+]1c(/C=C/c2c(O)ccc3ccccc23)ccc2ccccc21`: the growth was 25.4%.
Take `Cc1ccc(S(=O)(=O)n2cc(C(=O)C(=O)N3CCOCC3)c3ccccc32)cc1`: the growth was 67.5%.
For `COc1ccc2c(c1)[nH]c(=O)c1c3cc(OC)ccc3cn21`, the growth is 0.628% (active).
On the same count and under the same terms, for `C=C[C@@H]1C[C@@H]2Cc3c(C)cc(C)cc3N1O2` the value was 93%; for `C=C[C@@H]1C[C@H](O)Cc2cc(F)ccc2N1`, 97.2%.

Another assay concerns SK-MEL-5 melanoma. Described as above. To be noted: 10 µM unless noted.
For the compound `COc1ccc(C2=CC(c3cc(OC)c(OC)c(OC)c3)NC(=O)N2)cc1OC` (stereo not drawn), the growth is 18.5%.
The same measure, in the same setting: the same measure for `O=C(CCl)N(C1CCCCC1)C1CCCCC1`: 93.3%; for `CNC(=S)NNC(=O)C1CC1`: 105%.
Still for that read-out and setting: the same measure for `COc1ccc(/C=C(\C#N)c2cc(OC)c3c(c2)OCO3)cc1`: -58.9% (active).
Same read-out and setting: for `Cc1ccc2nc(Cl)cc(=O)n2c1` the value was 120%.
For the compound `O=c1cc(Cc2ccc([N+](=O)[O-])cc2)[nH]c(=O)[nH]1`, the growth was 109%.
Still for that read-out and setting: the same measure for `CC1=C(C#N)C(=O)NC(C)C1` (stereo not drawn): 105%; for `CNc1ccc(Br)c2c1C(=O)c1ccccc1C2=O`: 110%.
The same measure, in the same setting: the same measure for `Cc1ccc(S(=O)(=O)C2=C3C(=C(c4ccccc4)c4ccccc43)CN(S(=O)(=O)c3ccc(C)cc3)C2)cc1`: 81.9%.
Same read-out and setting: the same measure for `C=C(C)[C@@H]1C[C@@H]2Cc3cc(F)ccc3N1O2`: 95.3%; for `NC(N)=Nc1nc2ccccc2o1`: 93.8%; for `CC(C)(C)OC(=O)NC(CSCc1ccccc1)C(=O)ON1C(=O)CCC1=O` (stereo not drawn): 114%.
Regarding `COc1ccc(CN2CCc3c(Sc4ccccc4)nc(N)nc3C2=O)c(OC)c1`, the growth is 51.1%.
Take `COc1cc(/C=C/C(=O)c2ccc(Nc3ncnc4cc(OC)c(OC)cc34)cc2)cc(OC)c1`: the growth is 109%.
Same read-out and setting: for `S=C1CC(=S)NC(=S)N1` the value was 105%; for `COc1ccc2c(c1)[nH]c(=O)c1c3cccc(F)c3cn21`, 27.6%.
For `NC1=NN(O)C2=CC([N+](=O)[O-])C=CC2=N1` (stereo not drawn), the growth was 109%.
Same read-out and setting: the same measure for `C=C[C@@H]1C[C@@H]2Cc3cc(Cl)ccc3N1O2`: 102%; for `CN(C)CCCC(C#N)c1ccccc1` (stereo not drawn): 108%.
Same read-out and setting: for `C=C1CCC2C3(C)COC(c4ccc(N(C)C)cc4)OC3CCC2(C)C1C/C=C1/C(=O)OCC1O` (stereo not drawn) the value was 60.7%; for `COc1ccc(-c2cn(-c3cccc(C(=O)/C=C/c4cc(OC)c(OC)c(OC)c4)c3)c(=O)[nH]2)cc1OC`, 88.3%.
The same measure, in the same setting: for `C=C[C@@H]1C[C@@H]2Cc3cc(F)ccc3N1O2` the value was 108%; for `COc1ccc2c(c1)cn1c3ccc(OC)cc3[nH]c(=O)c21`, 4.14% (active).
Take `C=C[C@@H]1C[C@H](O)Cc2ccccc2N1`: the growth was 110%.
Take `NC(=S)N/N=C1\CCCC(C(F)(F)F)C1` (stereo not drawn): the growth is 116%.
In the case of `Cn1c(=O)c2[nH]c(C3CC=CCC3)nc2n(C)c1=O` (stereo not drawn), the growth is 111%.
Take `N#C/C(=C1C=C/C(=N/O)C(Cl)=C/1)c1ccc(Cl)cc1`: the growth is 93.5%.
On the same count and under the same terms, for `COc1ccc(C(=O)n2nc(/C=C/c3ccc(O)c(OC)c3)cc2/C=C/c2ccc(O)c(OC)c2)cc1` the value was -13.3% (active); for `C=C[C@@H]1C[C@H](O)Cc2c(C)cc(C)cc2N1`, 96.2%; for `Cn1ncc2c(Sc3ccc(Cl)cc3)ncnc21`, 90.1%.
On the same count and under the same terms, the same measure for `COc1cc(/C=C/c2cc(/C=C/c3ccc(O)c(OC)c3)n(C(N)=O)n2)ccc1O`: -33% (active); for `CO[C@H]1NC(=O)N(S(=O)(=O)c2ccc(Cl)cc2)[C@@H]1OC`: 108%; for `COc1ccc2[nH]c(=O)c3c4ccccc4cn3c2c1`: 35.1%.
For the compound `Nc1ncnc2c1c(-c1ccc(Oc3ccccc3)cc1)nn2C[C@@H]1SSC[C@@H]1O`, the growth is -86.4% (active).
For `C[n+]1c(/C=C/c2c(O)ccc3ccccc23)ccc2ccccc21`, the growth was 36%.
As for `Cc1ccc(S(=O)(=O)n2cc(C(=O)C(=O)N3CCOCC3)c3ccccc32)cc1`, the growth is 88.1%.
For the compound `COc1ccc2c(c1)[nH]c(=O)c1c3cc(OC)ccc3cn21`, the growth was 5.31% (active).
For `C=C[C@@H]1C[C@@H]2Cc3c(C)cc(C)cc3N1O2`, the growth was 103%.
On the same count and under the same terms, the same measure for `C=C[C@@H]1C[C@H](O)Cc2cc(F)ccc2N1`: 93.3%.
